In all, about 290,000 compounds went through this assay and about 110 (0.038%) were called active. Another 3% or so got no clear call; they are omitted. Calls come from the whole dose curve; as a rule, active = well fitted inhibition curve with a large enough effect in the polarisation, with a control signal flat (not every such curve was filed as active); inconclusive = small, poorly fitted or top-dose-only effect, or effect the other way, or a change in a side signal; inactive = no such curve, though single readings can be large or run the other way; the % refers to the polarisation. What follows is part of a selection rich in actives, with near analogues and random picks from the rest.
Target: Histone-lysine N-methyltransferase 2A (Homo sapiens) (UniProt Q03164)
Sequence (Q03164 whole entry, looked up, the tested form may be a part): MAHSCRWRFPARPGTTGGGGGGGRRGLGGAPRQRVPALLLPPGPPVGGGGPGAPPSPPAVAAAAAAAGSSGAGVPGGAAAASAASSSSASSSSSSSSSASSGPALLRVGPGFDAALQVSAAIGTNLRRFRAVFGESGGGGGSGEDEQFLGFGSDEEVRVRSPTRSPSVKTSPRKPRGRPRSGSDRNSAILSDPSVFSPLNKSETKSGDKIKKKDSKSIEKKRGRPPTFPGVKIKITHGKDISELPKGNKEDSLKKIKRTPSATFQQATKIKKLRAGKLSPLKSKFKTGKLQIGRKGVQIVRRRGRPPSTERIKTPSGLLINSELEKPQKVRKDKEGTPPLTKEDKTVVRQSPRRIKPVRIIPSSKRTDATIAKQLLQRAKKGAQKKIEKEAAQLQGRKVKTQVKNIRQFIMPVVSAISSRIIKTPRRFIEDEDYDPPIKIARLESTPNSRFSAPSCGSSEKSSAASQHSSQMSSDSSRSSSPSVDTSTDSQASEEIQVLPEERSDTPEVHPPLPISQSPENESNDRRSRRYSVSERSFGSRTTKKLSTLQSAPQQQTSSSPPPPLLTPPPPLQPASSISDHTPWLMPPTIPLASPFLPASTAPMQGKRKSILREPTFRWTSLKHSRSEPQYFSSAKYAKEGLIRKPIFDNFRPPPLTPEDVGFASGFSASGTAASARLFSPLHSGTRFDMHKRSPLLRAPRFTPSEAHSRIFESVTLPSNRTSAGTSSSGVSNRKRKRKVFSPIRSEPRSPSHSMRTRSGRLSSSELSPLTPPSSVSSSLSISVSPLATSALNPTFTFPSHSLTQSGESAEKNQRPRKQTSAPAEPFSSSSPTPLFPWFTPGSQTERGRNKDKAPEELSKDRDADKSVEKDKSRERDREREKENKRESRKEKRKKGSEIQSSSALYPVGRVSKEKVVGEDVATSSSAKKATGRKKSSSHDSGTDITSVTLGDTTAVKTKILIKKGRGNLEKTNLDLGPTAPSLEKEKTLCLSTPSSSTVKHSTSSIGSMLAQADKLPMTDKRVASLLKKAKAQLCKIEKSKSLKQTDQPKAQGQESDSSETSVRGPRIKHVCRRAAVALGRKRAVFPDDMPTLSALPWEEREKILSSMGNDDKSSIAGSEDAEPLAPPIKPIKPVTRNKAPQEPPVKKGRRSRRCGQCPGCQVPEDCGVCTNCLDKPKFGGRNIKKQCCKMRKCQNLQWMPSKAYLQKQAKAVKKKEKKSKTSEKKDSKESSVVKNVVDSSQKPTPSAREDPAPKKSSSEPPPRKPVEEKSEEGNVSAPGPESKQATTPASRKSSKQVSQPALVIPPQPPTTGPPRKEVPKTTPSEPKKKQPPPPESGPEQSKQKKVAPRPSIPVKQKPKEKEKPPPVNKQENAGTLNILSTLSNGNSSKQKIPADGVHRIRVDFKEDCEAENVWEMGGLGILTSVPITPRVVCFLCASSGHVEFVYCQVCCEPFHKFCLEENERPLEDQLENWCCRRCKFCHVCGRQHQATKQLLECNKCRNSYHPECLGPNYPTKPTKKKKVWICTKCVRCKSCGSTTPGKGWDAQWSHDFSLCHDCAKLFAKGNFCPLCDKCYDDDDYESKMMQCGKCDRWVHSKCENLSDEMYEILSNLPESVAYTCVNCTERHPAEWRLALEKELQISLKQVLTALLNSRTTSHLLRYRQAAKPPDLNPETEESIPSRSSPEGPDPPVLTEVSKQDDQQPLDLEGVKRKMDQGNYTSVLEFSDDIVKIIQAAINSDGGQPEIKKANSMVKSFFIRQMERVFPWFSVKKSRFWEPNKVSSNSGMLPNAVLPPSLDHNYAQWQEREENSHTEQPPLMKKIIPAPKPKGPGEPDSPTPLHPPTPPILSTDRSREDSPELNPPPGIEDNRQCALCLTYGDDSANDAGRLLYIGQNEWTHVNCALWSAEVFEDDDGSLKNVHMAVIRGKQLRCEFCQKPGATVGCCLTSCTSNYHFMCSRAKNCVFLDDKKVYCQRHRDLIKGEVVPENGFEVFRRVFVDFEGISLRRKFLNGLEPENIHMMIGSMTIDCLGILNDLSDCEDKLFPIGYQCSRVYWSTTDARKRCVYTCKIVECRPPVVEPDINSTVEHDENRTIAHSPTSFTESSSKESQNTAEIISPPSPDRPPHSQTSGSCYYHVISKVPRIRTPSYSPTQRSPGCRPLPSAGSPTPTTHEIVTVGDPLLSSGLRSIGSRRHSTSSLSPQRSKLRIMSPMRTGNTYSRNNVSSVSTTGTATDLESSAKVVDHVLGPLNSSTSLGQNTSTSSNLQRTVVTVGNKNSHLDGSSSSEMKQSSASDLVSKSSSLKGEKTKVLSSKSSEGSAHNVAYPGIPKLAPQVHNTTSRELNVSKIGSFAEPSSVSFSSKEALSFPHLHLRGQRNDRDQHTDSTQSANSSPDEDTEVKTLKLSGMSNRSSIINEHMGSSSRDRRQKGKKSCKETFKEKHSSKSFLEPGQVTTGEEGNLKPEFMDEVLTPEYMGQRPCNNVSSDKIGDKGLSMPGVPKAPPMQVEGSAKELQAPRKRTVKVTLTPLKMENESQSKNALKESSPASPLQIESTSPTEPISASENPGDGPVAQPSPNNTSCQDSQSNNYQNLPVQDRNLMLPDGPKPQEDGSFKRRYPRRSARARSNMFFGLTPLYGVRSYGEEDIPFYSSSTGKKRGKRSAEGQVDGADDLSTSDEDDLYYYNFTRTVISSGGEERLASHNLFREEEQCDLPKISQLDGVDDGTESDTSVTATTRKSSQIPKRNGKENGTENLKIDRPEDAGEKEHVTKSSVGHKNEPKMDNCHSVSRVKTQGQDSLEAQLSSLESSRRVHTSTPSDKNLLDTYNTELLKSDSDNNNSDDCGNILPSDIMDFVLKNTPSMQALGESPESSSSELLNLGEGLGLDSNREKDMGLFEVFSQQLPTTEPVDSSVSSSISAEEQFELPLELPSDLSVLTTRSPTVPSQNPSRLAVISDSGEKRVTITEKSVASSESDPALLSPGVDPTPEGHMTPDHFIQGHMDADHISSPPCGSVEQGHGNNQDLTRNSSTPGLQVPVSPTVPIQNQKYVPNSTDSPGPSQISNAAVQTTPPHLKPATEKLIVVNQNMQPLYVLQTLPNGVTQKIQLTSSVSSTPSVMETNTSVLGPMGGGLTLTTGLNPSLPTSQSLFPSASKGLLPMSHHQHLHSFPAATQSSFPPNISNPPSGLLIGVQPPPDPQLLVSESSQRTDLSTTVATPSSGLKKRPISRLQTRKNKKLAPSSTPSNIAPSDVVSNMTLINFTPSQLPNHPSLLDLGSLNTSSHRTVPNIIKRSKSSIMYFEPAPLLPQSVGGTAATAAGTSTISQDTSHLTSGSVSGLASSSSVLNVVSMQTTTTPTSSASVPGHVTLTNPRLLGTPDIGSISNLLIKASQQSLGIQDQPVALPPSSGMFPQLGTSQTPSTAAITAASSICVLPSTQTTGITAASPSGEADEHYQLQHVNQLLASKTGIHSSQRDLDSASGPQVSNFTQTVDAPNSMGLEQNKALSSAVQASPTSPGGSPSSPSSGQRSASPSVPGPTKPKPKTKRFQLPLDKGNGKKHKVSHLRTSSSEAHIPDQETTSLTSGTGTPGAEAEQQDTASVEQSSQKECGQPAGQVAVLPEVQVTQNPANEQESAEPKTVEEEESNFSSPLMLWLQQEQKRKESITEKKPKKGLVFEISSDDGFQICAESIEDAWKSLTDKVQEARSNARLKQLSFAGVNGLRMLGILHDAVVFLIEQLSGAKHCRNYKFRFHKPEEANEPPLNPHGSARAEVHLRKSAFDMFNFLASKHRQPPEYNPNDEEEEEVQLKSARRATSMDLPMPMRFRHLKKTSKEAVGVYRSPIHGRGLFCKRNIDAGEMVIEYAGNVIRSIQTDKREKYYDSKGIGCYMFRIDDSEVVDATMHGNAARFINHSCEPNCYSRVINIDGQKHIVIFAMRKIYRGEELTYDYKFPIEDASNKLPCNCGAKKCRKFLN
Test: qHTS Fluorescence Polarization Assay for Inhibitors of MLL CXXC domain - DNA interaction
Settings: MLL-CXXC / FITC-HOXA9 DNA fluorescence polarization; series mostly up to 115 µM
From the text: NIH Chemical Genomics Center [NCGC] NIH Molecular Libraries Probe Production centers Network [MLPCN] MLPCN Grant: DA027717-01A1 Assay Submitter (PI): John Bushweller NCGC Assay Overview: The MLL (Mixed Lineage Luekemia) gene is involved in chromosomal translocation that results in either acute lymphoid leukemia (ALL) or acute myeloid leukemia (AML). Chromasomal translocation of MLL gene is responsible for the fusion of N-terminal MLL to more than 60 different partner genes in frame. Many of the MLL partner genes contain transcription activation domains or function as transcriptional activators. Despite the heterogeneity of fusion partners, the N-terminus of MLL fusion proteins always consists of the N-terminal menin binding motif and the CXXC domain. The MLL-CXXC domain specifically recognizes unmethylated CpG sequences of the HOX-A gene. Disruption of the MLL-CXXC and HOX-A gene interaction leads to down regulation of HOX-A gene expression and may potentially reverse leukemogenesis. We have miniaturized and optimized an in-vitro assay to screen for inhibitors of the MLL-CXXC domain and HOX-A DNA interaction, which could have utility in MLL fusion leukemias.
The affinity purified MLL-CXXC domain, unlabeled HOX-A9 DNA strand, fluorescein (FLSN) labeled HOX-A9 DNA strand were kindly supplied by the laboratory of Dr. John Bushweller, University of Virginia. All reagents were stored in single use aliquots at -80C. Assay Reagents: Assay buffer: 50 mM TRIS-HCl pH 7.5, 50 mM NaCl, 1 mM DTT. Add 0.05% BSA prior to reaction setup. Assay Procedure: 1.Dispense 1 ul of a 7 uM MLL-CXXC solution prepared in assay buffer into column 1-48. 2.Transfer 23 nl of compounds and unlabeled HOX-A9 per well. 3.Incubate for 5 minutes at ambient. 4.Dispense 1ul of a 50 nM FLSN-HOX-A9 solution prepared in assay buffer into columns 1-48 5.Centrifuge for 30 seconds at 1000 RPM. 6.Incubate for 30 minutes at ambient. 7.Read using the Envision reader fluorescent polarization protocol.

Potency, inactive:
O=C(Nc1cccc(C(F)(F)F)c1)c1cc(Br)cc(Br)c1O
S=C(Nc1ccc(Cl)cc1Cl)N1CCCC1
CCOc1ccc(S(=O)(=O)N2CCCC(C(=O)N3CCC(C(N)=O)CC3)C2)cc1Cl (centres undefined)
CCN(CC(=O)Nc1ccc2c(c1)OCO2)S(=O)(=O)c1ccccc1
COc1ccc2cc(S(=O)(=O)Nc3ccccn3)ccc2c1
Cc1ccc(C(C(=O)NCC2CCCO2)N(C(=O)c2snc(C(N)=O)c2N)c2ccc(C(C)C)cc2)o1 (centres undefined)
COc1ccc2c(c1OC)C(=O)N(c1ccc(O)cc1)C2
O=C(N/N=C/c1cccnc1)c1ccc(NC(=O)c2ccc(F)cc2)cc1
Cc1cccn2c(=O)c3cc(C(=O)NCCN4CCOCC4)c(=N)n(Cc4cccnc4)c3nc12
C=C1C(=CC=C2CCC[C@@]3(C)[C@@H]2CC[C@H]3[C@H](C)CCCC(C)C)C[C@@H](O)C[C@@H]1O
COCC1CCN(C(=O)C2CCC(=O)N(CC3CCCCC3)C2)CC1 (centres undefined)
COc1ccccc1OCC(=O)Nc1c2c(nn1-c1ccc(F)cc1)CS(=O)(=O)C2
CC1CCC(NS(=O)(=O)c2ccc3c(c2)CC(=O)N3)CC1 (centres undefined)
CCn1nc(C)c(CNC(=O)C2CCC(=O)N(Cc3cccc(F)c3)C2)c1C (centres undefined)
Cc1cc(C)cc(OCC(=O)Nc2cc(NC(=O)COc3cc(C)cc(C)c3)cc(C(=O)O)c2)c1
COc1cc([N+](=O)[O-])cc([N+](=O)[O-])c1NC(=O)N1CCOCC1
C[C@H](C(=O)CC(=O)OC(C)(C)C)[C@H](O)c1ccc(C(F)(F)F)cc1
COc1ccc(-c2cc(=O)oc3cc(OCC(=O)N(C)C4CCS(=O)(=O)C4)ccc23)cc1 (centres undefined)
COc1cccc(OCC(O)CNC(=O)c2oc3c(C)c(C)ccc3c2C)c1 (centres undefined)
Cc1ccc(NS(=O)(=O)c2c(C)[nH]c(C)c2C(=O)N2CCCCC2)c(C)c1
CCN(CC)c1ccc(C(=O)Nn2c(C)nc3ccccc3c2=O)cc1
COc1ccccc1CCNC(=O)c1c(C)nn(CC(C)C)c1Cl
COc1ccc(N(CC(=O)Nc2ccc(F)c(F)c2)S(=O)(=O)c2c(C)[nH]c(=O)[nH]c2=O)cc1
CC(C)=CCN1CCN(Cc2cc3ccccc3[nH]2)CC1CCO (centres undefined)
CCOc1cc(C(=O)O)ccc1OCCOc1ccccc1
O=C(c1cc2ccccc2o1)N1CCN(c2cccc(C(F)(F)F)c2)CC1
COc1ccc(C(=O)Nc2ccc(C(=O)NCC3CCCO3)cc2)c(OC)c1OC (centres undefined)
CCN1C(=S)N[C@@H](CCc2ccccc2)[C@H](C(=O)OC)[C@H]1C
NC(=O)Cn1cc(/C=N\NS(=O)(=O)c2ccccc2)c2ccccc21
O=C(Nc1cccc(-n2cnnn2)c1)c1cccnc1
CC(=O)Nc1ccc(C(=O)N(C2=NC(C)CS2)c2ccc(Cl)cc2)cc1 (centres undefined)
C[C@]12CC[C@@H]3c4ccc(O)cc4C[C@@H](CCCCCCCCCS(=O)CCCC(F)(F)C(F)(F)F)C3[C@@H]1CC[C@@H]2O (some centres undefined)
Cc1ccc(/C=C2/SC(=S)N(CCC(=O)NCCCN3CCOCC3)C2=O)cc1
O=C(O)c1ccc(S(=O)(=O)N2CCOCC2)o1
CCOC(=O)c1cccc(NC(=O)C2CCN(c3ncnc4c3nc3n4CCCCC3)CC2)c1
COC(=O)c1cc(S(=O)(=O)Nc2ccc(C)c(F)c2)c[nH]1
CCc1nc2nc(C)c(NS(=O)(=O)c3ccc4c(c3)CCCC4)c(=O)n2[nH]1
COc1cc(CN2CCCC(C(=O)c3ccc(SC)cc3)C2)cc(Cl)c1O (centres undefined)
CCN1C(=NCC(C)C)N[C@@H](CCc2ccccc2)[C@H](C(=O)NCC(C)C)[C@H]1C
CC(=O)c1nn(-c2cccc(C(F)(F)F)c2)c(=O)[nH]c1=O
CC(=O)c1ccc(NC(=O)Cn2c(=O)oc3ccccc32)cc1
O=S(=O)(NC1CCCCC1N1CCN(c2ccccc2F)CC1)c1ccccc1 (centres undefined)
Cc1cccc(NS(=O)(=O)c2ccc([N+](=O)[O-])cc2)n1
O=C(NCCc1ccccn1)c1nc(Cn2cc([N+](=O)[O-])cn2)no1
COc1ccc(C)cc1Nc1nc(C)nc2c1oc1ccccc12
Cc1cc(C)n2nc(CNS(=O)(=O)c3c(F)c(F)c(F)c(F)c3F)nc2n1
CC(C)NC(=O)C(c1ccc(F)cc1)N(C(=O)CCC(=O)Nc1ccccn1)c1ccccc1F (centres undefined)
COc1ccc2nc(C)cc(Nc3cccc(C(=O)O)c3)c2c1
Cc1ccc(-c2csc(N3CCN(c4cc5c(cc4Cl)nc(-c4ccncc4)n5CCOCCO)CC3)n2)cc1

From PubChem BioAssay AID2662 (National Center for Advancing Translational Sciences (NCATS), 2010)
